The values below come from paper PMC5700166.

Experiment in all cases: protein-binding microarray (PBM); PBM: ~300 nM protein, 6 mM HEPES pH 7.8, 80 mM KCl, 0.5 mM EDTA, 0.5 mM EGTA, 6% glycerol, 35 ng/ul poly-dIdC, 1% milk, 1 h, room temperature; Ap Aiptasia and Nv Nematostella (sea anemones) / Co Capsaspora / Aq Amphimedon (sponge) / Dm Drosophila / Hu human; RHD is the Rel homology domain; high values mean tight binding
Conditions in all cases: dsDNA, one strand shown

Assay [1] deals with T1, GST-Dm-Relish (Drosophila melanogaster, UniProt Q94527 99-473).
T1 sequence: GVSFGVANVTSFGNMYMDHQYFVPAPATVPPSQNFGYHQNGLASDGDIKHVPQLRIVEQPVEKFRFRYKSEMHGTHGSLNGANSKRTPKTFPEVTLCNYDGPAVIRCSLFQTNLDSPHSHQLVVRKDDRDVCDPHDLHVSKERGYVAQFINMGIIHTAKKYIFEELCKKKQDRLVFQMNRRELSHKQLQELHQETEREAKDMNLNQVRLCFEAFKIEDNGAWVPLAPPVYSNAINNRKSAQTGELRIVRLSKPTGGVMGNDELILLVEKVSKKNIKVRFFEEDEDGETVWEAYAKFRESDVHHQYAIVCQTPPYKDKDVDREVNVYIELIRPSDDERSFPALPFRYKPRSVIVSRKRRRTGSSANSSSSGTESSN

Assay [2] addresses T2, GST-Aq-NF-kB (Amphimedon queenslandica, UniProt A9Y5G7 2-389).
T2 sequence: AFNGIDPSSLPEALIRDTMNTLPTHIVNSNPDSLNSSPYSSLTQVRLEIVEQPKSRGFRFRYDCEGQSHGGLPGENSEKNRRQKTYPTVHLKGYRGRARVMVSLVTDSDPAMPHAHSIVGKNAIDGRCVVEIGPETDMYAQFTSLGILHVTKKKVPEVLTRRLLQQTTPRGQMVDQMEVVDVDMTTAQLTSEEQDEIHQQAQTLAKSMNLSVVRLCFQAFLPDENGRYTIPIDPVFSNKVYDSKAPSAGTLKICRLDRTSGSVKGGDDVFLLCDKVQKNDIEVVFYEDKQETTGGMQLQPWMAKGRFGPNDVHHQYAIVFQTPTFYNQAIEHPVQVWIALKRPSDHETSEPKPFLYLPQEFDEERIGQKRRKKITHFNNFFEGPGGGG

Assay [3] addresses T3, GST-Co-NF-kB (Capsaspora owczarzaki, UniProt F1ARL5 200-546).
T3 sequence: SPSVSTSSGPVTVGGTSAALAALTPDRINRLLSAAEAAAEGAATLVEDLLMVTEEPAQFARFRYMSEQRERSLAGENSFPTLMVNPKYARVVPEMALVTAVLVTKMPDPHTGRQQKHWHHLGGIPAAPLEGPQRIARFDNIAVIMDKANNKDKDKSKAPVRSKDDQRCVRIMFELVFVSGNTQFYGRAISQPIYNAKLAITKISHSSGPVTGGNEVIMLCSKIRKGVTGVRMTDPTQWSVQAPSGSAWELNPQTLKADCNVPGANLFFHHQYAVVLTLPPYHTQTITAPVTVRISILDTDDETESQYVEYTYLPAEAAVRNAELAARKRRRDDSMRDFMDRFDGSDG

For the sequence “CCGATTAACATCACGAAAATTCCTGATGTTAATCGGGTCTTGATTCGCTTGACGCTGCTG”, the binding signal in assay [1] turned out to be 1.12 z-score; in assay [2], 1.41 z-score.

Regarding “CCGATTAACATCAGAAATTTTCCTGATGTTAATCGGGTCTTGATTCGCTTGACGCTGCTG”, the binding signal was found to be 1.39 z-score in assay [1] and 1.31 z-score in assay [2].

For “CCGATTAACATCAGGTATTTCCATGATGTTAATCGGGTCTTGATTCGCTTGACGCTGCTG”, the binding signal was found to be 2.79 z-score in assay [1] and 3.5 z-score in assay [2].

As to “CCGATTAACATCAGGAAATTTTATGATGTTAATCGGGTCTTGATTCGCTTGACGCTGCTG”, the binding signal in assay [1] was found to be 1.46 z-score; in assay [2], 1.85 z-score.

With “CCGATTAACATCAGGGATGCCCATGATGTTAATCGGGTCTTGATTCGCTTGACGCTGCTG”, the binding signal was determined as 6.66 z-score in assay [1] and 2.22 z-score in assay [2].

For the sequence “CCGATTAACATCAACAAAATTCCTGATGTTAATCGGGTCTTGATTCGCTTGACGCTGCTG”, the binding signal was found to be 1.6 z-score in assay [1] and 1.34 z-score in assay [2].

As for “CCGATTAACATCAAAAATTTTCCTGATGTTAATCGGGTCTTGATTCGCTTGACGCTGCTG”, the results for the binding signal in assay [3], in assay [1] and in assay [2] were 1.7 z-score, 2.62 z-score and 1.81 z-score, respectively.

Consider “CCGATTAACATCAGGAAATACCATGATGTTAATCGGGTCTTGATTCGCTTGACGCTGCTG”, for which the binding signal came out at 3.07 z-score in assay [1] and 3.27 z-score in assay [2].

With “CCGATTAACATCACGGAAACTCCTGATGTTAATCGGGTCTTGATTCGCTTGACGCTGCTG”, the results for the binding signal in assay [1] and in assay [2] were 1.23 z-score and 3.4 z-score, respectively.

For the sequence “CCGATTAACATCAAAATTTCCACTGATGTTAATCGGGTCTTGATTCGCTTGACGCTGCTG”, the binding signal was found to be 1.61 z-score in assay [1] and 1.15 z-score in assay [2].

On to “CCGATTAACATCAAAAAAAATCCTGATGTTAATCGGGTCTTGATTCGCTTGACGCTGCTG”, for which the binding signal in assay [1] was 3.09 z-score; in assay [2] it was 2.68 z-score.

Regarding “CCGATTAACATCAAAAATTCCTATGATGTTAATCGGGTCTTGATTCGCTTGACGCTGCTG”, the binding signal in assay [1] is 1.74 z-score; in assay [2] it was 1.2 z-score.

As to “CCGATTAACATCACAGGATTTCCTGATGTTAATCGGGTCTTGATTCGCTTGACGCTGCTG”, the binding signal in assay [1] came to 1.81 z-score; in assay [2], 1.18 z-score.

Take “CCGATTAACATCACGGGATGTACTGATGTTAATCGGGTCTTGATTCGCTTGACGCTGCTG”: the binding signal in assay [1] amounted to 5.98 z-score; in assay [2], 1.26 z-score.

Turning to “CCGATTAACATCAATAAATTTCCTGATGTTAATCGGGTCTTGATTCGCTTGACGCTGCTG”, the results for the binding signal in assay [1] and in assay [2] were 1.55 z-score and 1.86 z-score, respectively.

For “CCGATTAACATCAGCGGAAATCCTGATGTTAATCGGGTCTTGATTCGCTTGACGCTGCTG”, the figures for the binding signal in assay [1] and in assay [2] were 1.26 z-score and 1.07 z-score, respectively.

As for “CCGATTAACATCACAGGAATTCCTGATGTTAATCGGGTCTTGATTCGCTTGACGCTGCTG”, the results for the binding signal in assay [1] and in assay [2] were 3.05 z-score and 2.17 z-score, respectively.

In the case of “CCGATTAACATCAATAAAATTCCTGATGTTAATCGGGTCTTGATTCGCTTGACGCTGCTG”, the figures for the binding signal in assay [1] and in assay [2] were 1.81 z-score and 1.79 z-score, respectively.

For “CCGATTAACATCACGGAATTTTCTGATGTTAATCGGGTCTTGATTCGCTTGACGCTGCTG”, the binding signal in assay [1] turned out to be 1.06 z-score; in assay [2], 2.35 z-score.

On to “CCGATTAACATCACAAAATTTCCTGATGTTAATCGGGTCTTGATTCGCTTGACGCTGCTG”, for which the binding signal is 1.74 z-score in assay [1] and 1.72 z-score in assay [2].

“CCGATTAACATCAGGAAAAATCCTGATGTTAATCGGGTCTTGATTCGCTTGACGCTGCTG”: the binding signal in assay [1] came to 1.66 z-score; in assay [2], 1.79 z-score.

For the sequence “CCGATTAACATCAAGTAAATTCCTGATGTTAATCGGGTCTTGATTCGCTTGACGCTGCTG”, the results for the binding signal in assay [1] and in assay [2] were 2.49 z-score and 1.35 z-score, respectively.

As for “CCGATTAACATCAGGAATTTCCATGATGTTAATCGGGTCTTGATTCGCTTGACGCTGCTG”, the values for the binding signal in assay [1] and in assay [2] were 2.65 z-score and 3.89 z-score, respectively.

For the sequence “CCGATTAACATCAGGAAACTCCATGATGTTAATCGGGTCTTGATTCGCTTGACGCTGCTG”, the binding signal in assay [1] is 1.62 z-score; in assay [2], 2.15 z-score.

For the sequence “CCGATTAACATCACGGAATTCCGTGATGTTAATCGGGTCTTGATTCGCTTGACGCTGCTG”, the binding signal in assay [1] amounted to 1.22 z-score; in assay [2] it was 1.25 z-score.

In the case of “CCGATTAACATCAGGGCTTTCCATGATGTTAATCGGGTCTTGATTCGCTTGACGCTGCTG”, the binding signal in assay [1] was 3.94 z-score; in assay [2], 3.39 z-score.

Consider “CCGATTAACATCAGGACTTTCCATGATGTTAATCGGGTCTTGATTCGCTTGACGCTGCTG”, for which the binding signal in assay [1] came out at 3.27 z-score; in assay [2], 4.23 z-score.

On to “CCGATTAACATCAGTACTTTCCATGATGTTAATCGGGTCTTGATTCGCTTGACGCTGCTG”, for which the binding signal in assay [1] is 5.35 z-score; in assay [2] it was 1.95 z-score.

“CCGATTAACATCACGGCCTTTCCTGATGTTAATCGGGTCTTGATTCGCTTGACGCTGCTG”: the binding signal in assay [1] worked out at 1.05 z-score; in assay [2] it was 1.82 z-score.

On to “CCGATTAACATCAGGAAAAGTACTGATGTTAATCGGGTCTTGATTCGCTTGACGCTGCTG”, for which the binding signal in assay [1] was 4.26 z-score; in assay [2], 1.14 z-score.

For the sequence “CCGATTAACATCAGGAATTTACATGATGTTAATCGGGTCTTGATTCGCTTGACGCTGCTG”, the binding signal came out at 5.41 z-score in assay [1] and 1.28 z-score in assay [2].

With “CCGATTAACATCAGGTTCTTACCTGATGTTAATCGGGTCTTGATTCGCTTGACGCTGCTG”, the binding signal in assay [1] is 1.79 z-score; in assay [2], 1.38 z-score.

Regarding “CCGATTAACATCAGGAAAGTCCATGATGTTAATCGGGTCTTGATTCGCTTGACGCTGCTG”, the binding signal was 3.2 z-score in assay [1] and 3.71 z-score in assay [2].

“CCGATTAACATCACGGAAACTACTGATGTTAATCGGGTCTTGATTCGCTTGACGCTGCTG”: the results for the binding signal in assay [1] and in assay [2] were 1.84 z-score and 1.46 z-score, respectively.

With “CCGATTAACATCACGTAAAACCCTGATGTTAATCGGGTCTTGATTCGCTTGACGCTGCTG”, the results for the binding signal in assay [1] and in assay [2] were 3.01 z-score and 2.12 z-score, respectively.

Consider “CCGATTAACATCAAGGAATTCCGTGATGTTAATCGGGTCTTGATTCGCTTGACGCTGCTG”, for which the binding signal amounted to 1.78 z-score in assay [1] and 1.75 z-score in assay [2].

Turning to “CCGATTAACATCAAAAATTCCACTGATGTTAATCGGGTCTTGATTCGCTTGACGCTGCTG”, the binding signal amounted to 2.3 z-score in assay [1] and 1.44 z-score in assay [2].

Regarding “CCGATTAACATCACGGACTTTCCTGATGTTAATCGGGTCTTGATTCGCTTGACGCTGCTG”, the results for the binding signal in assay [1] and in assay [2] were 2.95 z-score and 5.31 z-score, respectively.
